# In the supplement of paper PMC3334620:
# The full ranking holds about 33,000 sequences; the median of “E-score (-0.5 to 0.5)” is about -0.035, and the highest 2% start at about 0.34. This excerpt belongs to a sample that is enriched for the highest values.
# Target: T1, Mot3 (UniProt P54785)
# T1 sequence: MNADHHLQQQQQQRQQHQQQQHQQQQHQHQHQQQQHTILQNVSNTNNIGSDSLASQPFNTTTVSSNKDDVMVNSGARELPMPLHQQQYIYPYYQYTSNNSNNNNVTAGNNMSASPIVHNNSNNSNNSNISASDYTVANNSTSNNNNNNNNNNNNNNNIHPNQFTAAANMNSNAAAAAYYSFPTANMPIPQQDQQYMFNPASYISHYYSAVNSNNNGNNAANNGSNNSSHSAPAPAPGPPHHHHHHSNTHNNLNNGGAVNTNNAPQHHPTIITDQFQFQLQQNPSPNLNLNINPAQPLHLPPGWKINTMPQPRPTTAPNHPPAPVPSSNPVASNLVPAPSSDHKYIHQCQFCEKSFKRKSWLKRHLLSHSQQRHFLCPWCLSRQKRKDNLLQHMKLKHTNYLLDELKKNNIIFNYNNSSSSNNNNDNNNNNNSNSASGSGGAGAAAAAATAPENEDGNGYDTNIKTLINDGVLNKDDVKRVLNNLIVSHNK
# Assay: PBM E-score (8-mer binding enrichment) (E-score (-0.5 to 0.5)); higher = stronger / more preferred TF binding
# Conditions: protein concentration: 200 nM; construct: GST-full length
# Method in brief: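 PURExpress in vitro transcription/translation supplied GST-tagged yeast transcription factors, either full-length or DNA-binding domain. Applied at about 100-200 nM to universal all-10-mer Agilent arrays double-stranded by primer extension, the bound protein was detected with fluorescent anti-GST. E-scores, modified Wilcoxon-Mann-Whitney statistics, were given by the Universal PBM Analysis Suite to ungapped eight-base words pooled with their reverse complements after masliner normalisation.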
row,Sequence,PBM E-score
1,GCTGCCTA,0.282
2,ATGCCTAA,0.278
3,CAGGAACC,0.46
4,GTCTCGCA,-0.238
5,CATCTTAA,0.0785
6,CGTGTCAA,0.342
7,AACGTATG,0.0662
8,AGTAGGAA,0.403
9,AAAAGGAG,0.0569
10,TATGTCAA,0.363
11,CGCGTAAG,0.299
12,GAACACGA,0.187
13,AATGCCTA,0.359
14,CAATACAC,0.331
15,CCCAGGCC,-0.191
16,AGGGTAAT,-0.0805
17,CATAGGCG,0.0696
18,CGGCACCA,-0.159
19,CGGCATCC,-0.0227
20,GTTTCATA,-0.0759
21,AAGCACTG,-0.0039
22,GGGGGGAC,-0.254
23,AATTACAG,0.27
24,AAGTGCTC,-0.203
25,TGAGGGCA,-0.0148
26,ACGCCAAG,-0.0211

row,Sequence,PBM E-score
1,AACGTGCA,0.136
2,AGGCACGA,0.491
3,AAACAGCG,0.0286
4,GAGCCTGA,0.26
5,GCCTACAC,0.344
6,AGTACCTG,0.378
7,CGGAAAAA,0.0869
8,AGTCCGAT,-0.158
9,AGGAACAG,0.434
10,ATCAGGAA,0.343
11,ATGTTTAG,0.279
12,CGGAACAC,0.0144
13,GGGGGCAC,-0.156
14,GACCTTCA,-0.083
15,GCGGCAAC,-0.0624
16,AACATGTA,0.42
17,AGGAGGCG,-0.163
18,TGAGAGAA,-0.0743
19,CGCGTGAA,0.172
20,GTGTAAGA,0.312
21,GAGGAACC,0.255
22,AGTACATA,0.362
23,CTTAAGGC,0.314
24,GGCAGGGA,-0.158
25,CGCAGGTA,0.35
26,CGTTGGCA,0.00506

row,Sequence,PBM E-score
1,AGAAGTGG,-0.199
2,GATGTAAC,0.175
3,CTGAACCA,0.0648
4,CAAACGTG,0.0815
5,GCAGGAAA,0.451
6,ATAGGCAC,0.491
7,CACTTTGG,-0.0925
8,CAGGAAAA,0.427
9,GCCTGTAA,0.391
10,AGGTAACA,0.357
11,AGTAGGAC,-0.258
12,CGGAACAA,0.0225
13,TGTAATAA,0.375
14,CCTCTTCA,-0.171
15,AACCAGGT,-0.172
16,GGGCAACC,-0.175
17,CCCAGGCG,-0.061
18,ACTGAATC,-0.0804
19,GGAGGCCA,-0.34
20,ATACCCAT,0.142
21,AGAGAAAA,-0.0157
22,GCTAGGCA,0.446
23,CTACCTAC,0.188
24,CGTAGGCA,0.487
25,CAATTGCA,-0.0452
26,CACACGGA,0.0661

row,Sequence,PBM E-score
1,CTCTGTAA,0.133
2,GAGTGTAA,0.249
3,CCTTCAAA,0.115
4,ATGCGCTG,-0.00636
5,ATTAAGGC,0.378
6,AGGCAAAT,0.479
7,AGAAGGAA,0.382
8,AAGCCACT,-0.172
9,ATCGTGTA,0.39
10,CACACACG,0.159
11,ATCGGCAT,-0.0895
12,AAGACCAT,-0.234
13,ACACGGGT,0.348
14,CCCTCTCG,-0.33
15,CTTGTTAC,0.158
16,ACTTCCTA,-0.09
17,GTCGTGCA,0.0491
18,ATGAAAGC,0.103
19,AGGAAACA,0.391
20,AATACGCG,0.354
21,CGGCAACC,-0.0847
22,AAACAAGC,0.0864
23,CGCTAAAG,-0.0919
24,GGTAGGAA,0.313
25,CAAAGGTA,0.212
26,ATGGAAAA,-0.0018

row,Sequence,PBM E-score
1,AGGCCTTC,-0.154
2,AGCACCGA,-0.168
3,TTCCTAAA,0.408
4,CCATCCGC,-0.164
5,ACGCTCCC,-0.0438
6,AACGACCG,-0.163
7,CCTAGGCC,-0.0992
8,CGCTCCAC,-0.234
9,CGGCTTCA,-0.131
10,CGCAAAAC,0.0841
11,CTGCTTGC,0.0147
12,AGCATGTA,0.354
13,TGCCTCAA,0.365
14,CAACAGTC,-0.167
15,ACAACTAG,-0.0235
16,CGGAGGCC,-0.224
17,ACCTAAGC,0.0128
18,ATGGCGGA,-0.302
19,CGGAAACC,-0.352
20,AGAGCACT,-0.0229
21,CCTGTTAA,0.297
22,ACTACATG,0.362
23,ACTGGGCG,-0.198
24,CTTTGTAC,0.193
25,AATGTTAA,0.279
26,GCTATGTA,0.341

row,Sequence,PBM E-score
1,ACAGCTGT,-0.0347
2,ACGTGCTC,0.0193
3,ATGTAACC,0.166
4,AGGCAAAC,0.482
5,ATAACATA,0.344
6,AGAAAGAG,-0.195
7,TCGATAGA,-0.0212
8,ATCAATAA,0.0626
9,CCTCGTAG,0.0397
10,CCGTGTCG,0.126
11,CTACACGA,0.377
12,GCAGGACC,-0.237
13,GCCATGCA,-0.135
14,ACCCGTCA,-0.239
15,CCGGCGAG,-0.369
16,GGGAGGGA,-0.149
17,ACCCCCTA,-0.298
18,CGACAGTA,-0.196
19,CCATTGAA,0.0844
20,ACATGCCT,0.366
21,CATGTAGA,0.39
22,CTTGTTAA,0.355
23,TCTATTCA,0.165
24,GGAGCGCA,-0.281
25,ATGGCGAC,-0.254
26,AGGTACAA,0.363

row,Sequence,PBM E-score
1,CGCTCAAG,-0.0197
2,TAACATCA,0.25
3,CAAATCAG,-0.048
4,GAGAGGCA,0.239
5,CGGAACGC,-0.0837
6,CGAAAAAG,0.142
7,CGCACGGA,-0.207
8,CGTAGGAA,0.351
9,ATTAGCCA,-0.147
10,CGCGTGGC,-0.155
11,CAACAACA,0.315
12,ACGTCCAG,-0.0677
13,TCGGAACA,0.056
14,CTCGTGTC,0.184
15,GCTGTTTA,-0.0345
16,CGGTCCCA,-0.296
17,AGATTACC,0.157
18,ATGCGTGG,-0.214
19,GGCCTGCA,-0.0526
20,CGGCAAAC,-0.217
21,CCAGGGGA,-0.363
